# Reference: PubChem BioAssay (Tox21)
# Results filed as inconclusive are left out. Calls of active or inactive are those of the source. The call rests on the fitted dose curve; in most records, active means well fitted cell-killing curve with a large enough effect in the repeat runs; inconclusive means weak or mixed curves; inactive means flat fitted curve, though single readings scatter.
# Assay: qHTS assay to identify small molecule antagonists of the estrogen related receptor (ERR) signaling pathway from Tox21 library - cell viability counter screen (AID 1224834); further: nearly all actives have a fitted effect of over 30% in size
# Conditions: ERR reporter cells viability, CellTiter-Fluor, 17.5 h; series mostly up to 92.4 µM; viability change, negative = cytotoxic: at the top concentration
# Excerpt: National Center for Advancing Translational Sciences [NCATS]
# NIH Chemical Genomics Center [NCGC]
# U.S. Environmental Protection Agency [EPA]
# National Institutes of Environmental Health Sciences [NIEHS]
# National Toxicology Program [NTP]
# U.S. Food and Drug Administration [FDA]
# Estrogen related receptors (ERRs), the first orphan nuclear receptors discovered, play an important role in the control of cellular energy metabolism. ERRs are required for high-energy production in response to the environmental challenges. ERR-alpha was also identified as an adverse marker for breast cancer progression; ERR-alpha-positive tumors have a poor prognosis. To screen and to identify environmental compounds that perturb the ERR signaling pathways could provide valuable information for potential therapeutic or preventive measures in the treatment of metabolic disease. To differentiate true ERR antagonists or agonist from cytotoxic substances, the assay is multiplexed with cell viability assay.
# Tox21 Assay Protocol Summary:
# The ERR cells were dispensed at 2,000 cells/5 ul/well in 1536-well white plates using a Multidrop dispenser. After the assay plates were incubated at a 37 C/5% CO2 incubator for 6 hours, 23 nL of compounds dissolved in DMSO, positive and negative controls or DMSO only was transferred to the assay plate by a pin tool. The plates were incubated at 37 C for 17.5 hours. 1 ul/well of CellTiter-Fluor reagent was added into the assay plates using a Flying Reagent Dispenser. After 30-minute incubation at 37 C/5% CO2, the fluorescence intensity in the plates was measured using a ViewLux plate reader.
# On the % scale 0 is the no-effect control and ±100 the full control effect; potency means the concentration at half of the fitted maximal effect.
Structure (SMILES),Potency,"viability change, negative = cytotoxic"
CC1=C2C[C@H]3[C@@H](CC=C4C[C@@H](O)CC[C@@]43C)[C@@H]2CC[C@]12O[C@@H]1C[C@H](C)CN[C@H]1[C@H]2C,26.6 µM (active),
BrCC(Br)(Br)Br,,-1.13% (inactive)
COc1nc(C)nc(NC(=O)NS(=O)(=O)c2ccccc2Cl)n1,,5.22% (inactive)
CC(C)[C@@H](Nc1ccc(C(F)(F)F)cc1Cl)C(=O)OC(C#N)c1cccc(Oc2ccccc2)c1 (stereo not given in full),,3.01% (inactive)
CCCCCON=O,,1.97% (inactive)
COP(=S)(NC(C)C)Oc1ccc(C)cc1[N+](=O)[O-] (stereo not given),,-8.85% (inactive)
C1=CCC=C1,,6.85% (inactive)
N#Cc1sc2c(=O)c3ccccc3c(=O)c=2sc1C#N,48.6 µM (active),
CC(=O)[O][Sn]([c]1ccccc1)([c]1ccccc1)[c]1ccccc1,0.217 µM (active),
O.O.O.O.O.O.O=S(=O)([O-])[O-].[Ni+2],,3.53% [at 42.5 µM] (inactive)
FC(F)C(F)(F)OCC(Cn1cncn1)c1ccc(Cl)cc1Cl (stereo not given),43 µM (active),
CC[N+]1(CC)CCC(OC(=O)C(O)(c2ccccc2)c2ccccc2)C1 (stereo not given),,1.78% [at 42.5 µM] (inactive)
CSC(C)(C)/C=N/O,,5.29% (inactive)
CSSC,,-8.82% (inactive)
O=P(Cl)(Cl)Cl,,5.46% (inactive)
COc1cnc(OC)n2nc(NS(=O)(=O)c3c(OCC(F)F)cccc3C(F)(F)F)nc12,,5.73% (inactive)
N#Cc1c2ccccc2cc2ccccc12,,4.06% (inactive)
Nc1ccc(N=Nc2ccccc2)cc1,24.3 µM (active),
O=S1OCC2C(CO1)C1(Cl)C(Cl)=C(Cl)C2(Cl)C1(Cl)Cl (stereo not given),54.5 µM (active),
CN1[C@@H]2CC[C@H]1CC(O)C2 (stereo not given in full),,0.412% (inactive)

Structure (SMILES),Potency,"viability change, negative = cytotoxic"
COCCC#N,,1.68% (inactive)
CC[C@H](C)[C@H]1O[C@]2(C=C[C@@H]1C)C[C@@H]1C[C@@H](C/C=C(\C)[C@@H](O[C@H]3C[C@H](OC)[C@@H](O[C@H]4C[C@H](OC)[C@@H](NC)[C@H](C)O4)[C@H](C)O3)[C@@H](C)/C=C/C=C3\CO[C@@H]4[C@H](O)C(C)=C[C@@H](C(=O)O1)[C@]34O)O2,8.63 µM (active),
Cc1ccc(C)c2ccccc12,,0.989% (inactive)
O=C(Nc1ccc(F)cc1F)c1cccnc1Oc1cccc(C(F)(F)F)c1,,0.0811% (inactive)
CCNS(=O)(=O)C(F)(F)C(F)(F)C(F)(F)C(F)(F)C(F)(F)C(F)(F)C(F)(F)C(F)(F)F,,-5.6% (inactive)
Cc1nn(-c2cc(NS(C)(=O)=O)c(Cl)cc2Cl)c(=O)n1C(F)F,,-6.13% (inactive)
CCCCC(CC)COC(=O)OOC(C)(C)C (stereo not given),,3.8% (inactive)
CNN,,-0.199% (inactive)
CCC1(CC)C(=O)N=C(O)NC1=O,,1.19% (inactive)
CCCCc1ccccc1,,0.395% (inactive)
Oc1cccc(Cl)c1Cl,,4.2% (inactive)
CCCCC(CC)COC(=O)c1ccccc1C(=O)OCC(CC)CCCC (stereo not given),,1.79% (inactive)
C[C@]12CC[C@H]3[C@@H](CCC4=CC(=O)CC[C@@H]43)[C@@H]1CC[C@@H]2OC(=O)CCc1ccco1,,7.6% [at 42.5 µM] (inactive)
O=C(Cl)c1ccccc1F,,6.12% (inactive)
COC(=O)C(C)N(C(=O)c1ccco1)c1c(C)cccc1C (stereo not given),,-0.18% (inactive)
O=[N+]([O-])c1ccc(CCl)cc1,,-1.25% (inactive)
CCOP(=O)(OCC)Oc1nc(Cl)c(Cl)cc1Cl,,-3.71% (inactive)
CCCCC/C=C\C/C=C\C/C=C\C/C=C\CCCC(=O)NCC(=O)O,,-0.694% [at 42.5 µM] (inactive)
CC(=O)[O-].CC(=O)[O-].O.O.O.[Pb+2],,0.545% (inactive)
O.O.O.O=C([O-])[C@H]([O-])[C@@H]([O-])C(=O)[O-].O=C([O-])[C@H]([O-])[C@@H]([O-])C(=O)[O-].[K+].[K+].[Sb+3].[Sb+3],17.3 µM (active),
